# “And” between values parts separate entries of the source, which are not always exact repeats. Equal values may be shown once. Inconclusive results are not listed. The source made the active and inactive calls. Calls follow the shape of the dose curve; as a rule, active = well fitted inhibition curve with a large enough effect; inconclusive = small, poorly fitted or top-dose-only effect; inactive = flat fitted curve, though single readings scatter.
# Tested on: KB-3-1
# Experiment: Cytotoxic Profiling of Annotated Libraries Using Quantitative High-Throughput Screening (AID 1296008); also: nearly all actives have a fitted effect of over 60% in size
# Conditions: Five cell lines viability, CellTiter-Glo ATP luminescence, 48-72 h; max response: stronger effect = lower value
# Procedure, shortened: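 Compounds were pin-transferred onto cells and incubated 48 or 72 hr at 37 degree Celsius, 95% humidity. CellTiter-Glo was added, plates sat 10 min at room temperature, then ATP-coupled luminescence was imaged as the viability read-out.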
# % is scaled to controls: 0 for no effect and ±100 for the full control effect; potency is read from the fitted curve at half-maximal effect.
SMILES,max response,Potency
CC(=O)OCC(=O)[C@H]1CC[C@H]2[C@@H]3CC[C@H]4C[C@H](O)CC[C@]4(C)[C@H]3C(=O)C[C@]12C,2.82% (inactive),
C[C@]12CC[C@H](OS(=O)(=O)O)CC1=CC[C@@H]1[C@@H]2CC[C@]2(C)C(=O)CC[C@@H]12,5.94% (inactive),
C[C@]12CC[C@H](O)C[C@H]1CC[C@@H]1[C@@H]2CC[C@]2(C)[C@@H](c3ccc(=O)oc3)C[C@H]3O[C@]132,,1.84 µM (active)
O=C1OC2(c3cc(Br)c(O)cc3Oc3c2cc(Br)c(O)[c]3[Hg])c2ccccc21 (configuration not stated),6.88% (inactive),
O=C/C=C/c1ccccc1,17.4% (inactive),
O=C(O)C(Cl)(Cl)Cl,-15.3% (inactive),
Clc1ccccc1Cl,4.39% (inactive),
CCC/C=C/C=C/C(=O)O[C@H]1/C(=C/C(=O)OC)C[C@H]2C[C@H]([C@@H](C)O)OC(=O)C[C@H](O)C[C@@H]3C[C@H](OC(C)=O)C(C)(C)[C@](O)(C[C@@H]4C/C(=C/C(=O)OC)C[C@H](/C=C/C(C)(C)[C@]1(O)O2)O4)O3,0.184% (inactive),
CC(=O)Oc1ccc2c3c1O[C@H]1[C@@H](OC(C)=O)C=C[C@H]4[C@@H](C2)N(C)CC[C@@]341,-5% (inactive) and 2.33% (inactive),
C=CCC1(C(C)CCC)C(=O)N=C(S)NC1=O (configuration not stated),-6.22% (inactive),
COc1ccc2c3c1O[C@H]1[C@@H](O)C=C[C@H]4[C@@H](C2)NCC[C@@]341,2.68% (inactive) and -3.7% (inactive),
[H+].[H+].[Hg+2].[O-]B([O-])[O-].[c-]1ccccc1,,8.2 µM (active)

# Reference: PubChem BioAssay (NCATS)
